According to PubChem BioAssay AID1159580 (chemical genetic matrix, 2015):
Where “and” joins values, the source holds several entries; their conditions need not be identical. Equal entries are not always repeated. The campaign covered roughly 5,500 compounds. About 2,000 (36%) were called active. Not shown: some 18% with an inconclusive outcome. Rule as the data show it: active = normalized growth mostly below about 0.91 (no sharp cut-off); inconclusive = no clear call, values can overlap the other calls; inactive = mostly above about 0.92. The list shows a part of the results.

Test: chemical genetic growth profiling, strain panel (AID 1159580);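 also: tested at 20 µM; growth read once vehicle control cultures reached saturation at 30 °C; 1 = growth at the plate median or of vehicle wells; lower values mean less growth of the strain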
Details: S. cerevisiae deletion strains, growth OD

Cc1cc(/C=C/c2ccc3cc(N(C)C)ccc3[n+]2C)c(C)n1-c1ccccc1
normalized growth (locus YAL013W, strain DEP1, stronger effect = lower value): 0.987 (inactive) | normalized growth (locus YAL021C, strain ccr4, stronger effect = lower value): 0.507 (active) | normalized growth (locus YAL026C, strain drs2, stronger effect = lower value): 0.924 (inactive) | normalized growth (locus YAL030W, strain snc1, stronger effect = lower value): 0.954 (inactive) | normalized growth (locus YBL061C, strain skt5, stronger effect = lower value): 0.927 (inactive) | normalized growth (locus YBR009C, strain hhf1, stronger effect = lower value): 0.922 (inactive) | normalized growth (locus YBR021W, strain FUR4, stronger effect = lower value): 0.668 (active) | normalized growth (locus YBR023C, strain chs3, stronger effect = lower value): 0.96 (inactive) | normalized growth (locus YBR171W, strain sec66, stronger effect = lower value): 1.04 (inactive) | normalized growth (locus YBR229C, strain ROT2, stronger effect = lower value): 1 (inactive) | normalized growth (locus YBR231C, strain swc5, stronger effect = lower value): 0.74 (active) | normalized growth (locus YBR279W, strain paf1, stronger effect = lower value): 0.882 (active) | normalized growth (locus YCL011C, strain gbp2, stronger effect = lower value): 0.837 (active) | normalized growth (locus YCL016C, strain dcc1, stronger effect = lower value): 0.912 (active) | normalized growth (locus YCL029C, strain bik1, stronger effect = lower value): 0.998 (inactive) | normalized growth (locus YCL061C, strain MRC1, stronger effect = lower value): 0.93 (inactive) | normalized growth (locus YCL069W, strain vba3, stronger effect = lower value): 0.995 (inactive) | normalized growth (locus YCR088W, strain abp1, stronger effect = lower value): 0.978 (inactive) | normalized growth (locus YDL005C, strain med2, stronger effect = lower value): 1.03 (inactive) | normalized growth (locus YDL035C, strain GPR1, stronger effect = lower value): 0.525 (active) | normalized growth (locus YDL040C, strain nat1, stronger effect = lower value): 1 (inactive) | normalized growth (locus YDL074C, strain BRE1, stronger effect = lower value): 0.653 (active) | normalized growth (locus YDL101C, strain DUN1, stronger effect = lower value): 0.744 (active) | normalized growth (locus YDL134C, strain PPH21, stronger effect = lower value): 0.615 (active) | normalized growth (locus YDL185W, strain tfp1, stronger effect = lower value): 1 (inactive) | normalized growth (locus YDL192W, strain arf1, stronger effect = lower value): 0.987 (inactive) | normalized growth (locus YDR001C, strain nth1, stronger effect = lower value): 1.01 (inactive) | normalized growth (locus YDR069C, strain doa4, stronger effect = lower value): 0.989 (inactive) | normalized growth (locus YDR101C, strain arx1, stronger effect = lower value): 0.986 (inactive) | normalized growth (locus YDR137W, strain rgp1, stronger effect = lower value): 0.834 (active) | normalized growth (locus YDR159W, strain sac3, stronger effect = lower value): 1.04 (inactive) | normalized growth (locus YDR162C, strain NBP2, stronger effect = lower value): 0.232 (active) | normalized growth (locus YDR195W, strain ref2): 1.25 [resistant] (active) | normalized growth (locus YDR297W, strain sur2, stronger effect = lower value): 0.961 (inactive) | normalized growth (locus YDR318W, strain mcm21, stronger effect = lower value): 0.946 (inactive) | normalized growth (locus YDR334W, strain swr1, stronger effect = lower value): 0.843 (active) | normalized growth (locus YDR335W, strain msn5, stronger effect = lower value): 0.953 (inactive) | normalized growth (locus YDR388W, stronger effect = lower value): 0.989 (inactive) | normalized growth (locus YDR392W, strain spt3, stronger effect = lower value): 0.782 (inactive) | normalized growth (locus YDR502C, strain sam2, stronger effect = lower value): 0.943 (inactive) | normalized growth (locus YEL003W, strain gim4, stronger effect = lower value): 0.949 (inactive) | normalized growth (locus YEL037C, strain rad23, stronger effect = lower value): 0.915 (active) | normalized growth (locus YEL061C, strain CIN8 (second series), stronger effect = lower value): 1 (inactive) | normalized growth (locus YEL061C, strain CIN8, stronger effect = lower value): 0.879 (active) | normalized growth (locus YER015W, strain faa2, stronger effect = lower value): 0.736 (active) | normalized growth (locus YER016W, strain bim1, stronger effect = lower value): 0.992 (inactive) | normalized growth (locus YER110C, stronger effect = lower value): 1.02 (inactive) | normalized growth (locus YER111C, strain swi4, stronger effect = lower value): 1.05 (inactive) | normalized growth (locus YER155C, strain BEM2 (second series), stronger effect = lower value): 0.727 (active) | normalized growth (locus YER155C, strain BEM2, stronger effect = lower value): 1.03 (inactive) | normalized growth (locus YER167W, strain BCK2, stronger effect = lower value): 0.825 (active) | normalized growth (locus YFR010W, strain ubp6, stronger effect = lower value): 0.989 (inactive) | normalized growth (locus YGL078C, strain dbp3, stronger effect = lower value): 1.02 (inactive) | normalized growth (locus YGL086W, strain mad1, stronger effect = lower value): 0.889 (active) | normalized growth (locus YGL167C, strain pmr1, stronger effect = lower value): 1.01 (inactive) | normalized growth (locus YGL173C, strain kem1, stronger effect = lower value): 0.974 (inactive) | normalized growth (locus YGL227W, strain vid30, stronger effect = lower value): 1.04 (inactive) | normalized growth (locus YGL240W, strain doc1, stronger effect = lower value): 0.962 (inactive) | normalized growth (locus YGL248W, strain PDE1, stronger effect = lower value): 0.65 (active) | normalized growth (locus YGL253W, strain hxk2, stronger effect = lower value): 0.684 (active) | normalized growth (locus YGR078C, strain PAC10, stronger effect = lower value): 0.776 (active) | normalized growth (locus YGR135W, strain pre9, stronger effect = lower value): 0.808 (active) | normalized growth (locus YGR252W, strain gcn5, stronger effect = lower value): 0.606 (active) | normalized growth (locus YHR013C, strain ard1, stronger effect = lower value): 0.662 (active) | normalized growth (locus YHR027C, strain rpn1, stronger effect = lower value): 0.83 (active) | normalized growth (locus YHR030C, strain SLT2, stronger effect = lower value): 0.815 (active) and 1.02 (inactive) | normalized growth (locus YHR079C, strain IRE1 (second series), stronger effect = lower value): 1 (inactive) | normalized growth (locus YHR079C, strain IRE1, stronger effect = lower value): 1.04 (inactive) | normalized growth (locus YHR094C, strain hxt1, stronger effect = lower value): 1.01 (inactive) | normalized growth (locus YHR129C, strain ARP1, stronger effect = lower value): 0.904 (active) | normalized growth (locus YHR142W, strain chs7, stronger effect = lower value): 1 (inactive) | normalized growth (locus YHR200W, strain rpn10, stronger effect = lower value): 0.857 (active) | normalized growth (locus YIL066C, strain RNR3, stronger effect = lower value): 0.87 (inactive) | normalized growth (locus YIL073C, strain SPO22, stronger effect = lower value): 0.278 (active) | normalized growth (locus YIL125W, strain kgd1, stronger effect = lower value): 1.03 (inactive) | normalized growth (locus YIR030C, strain dcg1, stronger effect = lower value): 1 (inactive) | normalized growth (locus YJL092W, strain hpr5, stronger effect = lower value): 0.893 (active) | normalized growth (locus YJL095W, strain BCK1 (second series), stronger effect = lower value): 1.01 (inactive) | normalized growth (locus YJL095W, strain BCK1, stronger effect = lower value): 0.876 (inactive) and 1.02 (inactive) | normalized growth (locus YJL115W, strain asf1, stronger effect = lower value): 1.01 (inactive) | normalized growth (locus YJL129C, strain trk1, stronger effect = lower value): 0.373 (active) | normalized growth (locus YJL134W, strain LCB3, stronger effect = lower value): 1 (inactive) | normalized growth (locus YJL154C, strain vps35, stronger effect = lower value): 1.01 (inactive) | normalized growth (locus YJL164C, strain tpk1, stronger effect = lower value): 0.92 (inactive) | normalized growth (locus YJL166W, strain qcr8, stronger effect = lower value): 0.955 (inactive) | normalized growth (locus YJL168C, strain set2, stronger effect = lower value): 0.984 (inactive) | normalized growth (locus YJL187C, strain SWE1 (second series), stronger effect = lower value): 0.88 (inactive) | normalized growth (locus YJR043C, strain POL32, stronger effect = lower value): 0.651 (active)
